# Measurements: the supplement of paper PMC10849652
# Of roughly 7,900 targets only a part is listed; those with a hit were picked by preference. About 0.6% of all pairs of compound and target were hits. Values without a mark were called inactive.
# Tests used:
# Assay in all cases: log2 fold change, soluble protein after heating vs DMSO (PISA); higher = thermal stabilisation; K562 cells, 10 uM, 30 min; active = over 0.2 and 3.5 SD of the protein, either way, in both replicates (recomputed)
# [1] = compound: CN1CCN(CCOc2cc(OC3CCOCC3)c3c(Nc4c(Cl)ccc5c4OCO5)ncnc3c2)CC1 [saracatinib]
# Method in brief: (§1)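 K562 cells at 2×10^6 cells/mL were treated with 10 μM compound for 30 min. Aliquots were heated for 3 min across 48°C-58°C, pooled, and extracted in PBS with 0.5% NP-40 at 4°C; soluble protein was the supernatant after 21,000xg for 90 min. Soluble protein was quantified by TMTpro 16plex LC-MS/MS with channel sums equalised, and reported as log2 fold change in thermal stability against DMSO controls, with values from duplicates.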
# [2] = compound: CN1CCN(c2nc(C3=C(c4c[nH]c5ccccc45)C(=O)NC3=O)c3ccccc3n2)CC1 [sotrastaurin]
# Method in brief: as §1
# [3] = compound: CN1CC[C@H](c2c(O)cc(O)c3c(=O)cc(-c4ccccc4Cl)oc23)[C@H](O)C1 [alvocidib]
# Method in brief: as §1
# [4] = compound: CN1CCc2c(c3ccccc3n2Cc2ccc(C(=O)NO)cc2)C1 [Tubastatin A]
# Method in brief: as §1
# [5] = compound: CNC(=O)C1=CC=CC=C1NC2=NC(=NC=C2Cl)NC3=C(C=C(C=C3)N4CCOCC4)OC
# Method in brief: as §1
# [6] = compound: CNC(=O)c1ccc(Nc2ncc(C(F)(F)F)c(NCc3nccnc3N(C)S(C)(=O)=O)n2)cc1 [defactinib]
# Method in brief: as §1
# [7] = compound: CNCc1ccc(-c2[nH]c3cc(F)cc4c3c2CCNC4=O)cc1 [rucaparib]
# Method in brief: as §1
# [8] = compound: CNc1nc(-c2ccc3c(N)n[nH]c3c2)cc(N2C[C@@H](C(=O)NC3CCCCC3)CC[C@H]2C)n1
# Method in brief: as §1
# [9] = compound: COC(=O)N[C@@H](C)CNc1nccc(-c2cn(C(C)C)nc2-c2cc(Cl)cc(NS(C)(=O)=O)c2F)n1 [encorafenib]
# Method in brief: as §1
# [10] = compound: COC(=O)[C@H](CCSC)NC(=O)C1=C(C=C(C=C1)NC[C@H](CS)N)C2=CC=CC=C2
# Method in brief: as §1
# Sequence of UniProt P55060 (P55060 whole entry, looked up): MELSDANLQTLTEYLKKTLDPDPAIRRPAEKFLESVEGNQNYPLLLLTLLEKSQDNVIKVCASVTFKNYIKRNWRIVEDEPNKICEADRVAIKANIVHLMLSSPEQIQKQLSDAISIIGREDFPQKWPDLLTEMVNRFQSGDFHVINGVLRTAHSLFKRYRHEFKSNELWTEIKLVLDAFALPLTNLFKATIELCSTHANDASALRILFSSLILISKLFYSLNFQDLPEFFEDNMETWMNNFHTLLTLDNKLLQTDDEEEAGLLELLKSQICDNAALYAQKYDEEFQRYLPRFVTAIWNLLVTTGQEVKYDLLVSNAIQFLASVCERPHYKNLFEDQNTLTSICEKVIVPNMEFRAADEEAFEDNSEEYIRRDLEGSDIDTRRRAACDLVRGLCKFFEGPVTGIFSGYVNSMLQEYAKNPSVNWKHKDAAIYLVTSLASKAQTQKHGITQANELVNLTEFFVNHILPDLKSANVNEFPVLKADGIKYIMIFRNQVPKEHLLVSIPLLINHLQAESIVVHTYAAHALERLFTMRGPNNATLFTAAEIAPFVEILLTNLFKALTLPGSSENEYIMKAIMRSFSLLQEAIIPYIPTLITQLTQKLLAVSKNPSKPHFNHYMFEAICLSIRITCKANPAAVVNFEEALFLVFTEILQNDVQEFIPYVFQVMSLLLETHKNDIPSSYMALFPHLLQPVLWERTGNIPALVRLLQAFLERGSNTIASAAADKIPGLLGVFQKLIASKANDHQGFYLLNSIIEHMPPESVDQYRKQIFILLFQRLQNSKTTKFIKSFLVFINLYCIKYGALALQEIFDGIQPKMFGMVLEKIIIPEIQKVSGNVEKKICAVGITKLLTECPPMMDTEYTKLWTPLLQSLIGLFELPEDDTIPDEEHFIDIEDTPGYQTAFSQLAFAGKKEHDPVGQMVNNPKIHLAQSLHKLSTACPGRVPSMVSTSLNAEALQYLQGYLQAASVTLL
# Sequence of UniProt Q13555 (Q13555 whole entry, looked up): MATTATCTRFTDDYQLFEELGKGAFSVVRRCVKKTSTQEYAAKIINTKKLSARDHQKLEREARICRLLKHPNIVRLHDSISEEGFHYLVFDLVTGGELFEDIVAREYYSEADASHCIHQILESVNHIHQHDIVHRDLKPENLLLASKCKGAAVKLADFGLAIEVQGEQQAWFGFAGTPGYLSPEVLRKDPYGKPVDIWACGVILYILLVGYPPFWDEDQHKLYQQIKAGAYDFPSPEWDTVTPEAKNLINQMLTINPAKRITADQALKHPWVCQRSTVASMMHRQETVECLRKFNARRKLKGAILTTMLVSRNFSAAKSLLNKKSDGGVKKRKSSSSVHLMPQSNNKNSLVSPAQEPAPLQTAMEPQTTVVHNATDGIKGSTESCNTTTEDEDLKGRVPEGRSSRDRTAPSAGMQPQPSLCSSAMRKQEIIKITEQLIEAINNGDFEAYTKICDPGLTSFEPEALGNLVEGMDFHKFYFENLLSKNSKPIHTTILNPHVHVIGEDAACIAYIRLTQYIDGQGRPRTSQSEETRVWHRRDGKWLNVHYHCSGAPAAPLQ
# Sequence of UniProt Q96GQ5 (Q96GQ5 whole entry, looked up): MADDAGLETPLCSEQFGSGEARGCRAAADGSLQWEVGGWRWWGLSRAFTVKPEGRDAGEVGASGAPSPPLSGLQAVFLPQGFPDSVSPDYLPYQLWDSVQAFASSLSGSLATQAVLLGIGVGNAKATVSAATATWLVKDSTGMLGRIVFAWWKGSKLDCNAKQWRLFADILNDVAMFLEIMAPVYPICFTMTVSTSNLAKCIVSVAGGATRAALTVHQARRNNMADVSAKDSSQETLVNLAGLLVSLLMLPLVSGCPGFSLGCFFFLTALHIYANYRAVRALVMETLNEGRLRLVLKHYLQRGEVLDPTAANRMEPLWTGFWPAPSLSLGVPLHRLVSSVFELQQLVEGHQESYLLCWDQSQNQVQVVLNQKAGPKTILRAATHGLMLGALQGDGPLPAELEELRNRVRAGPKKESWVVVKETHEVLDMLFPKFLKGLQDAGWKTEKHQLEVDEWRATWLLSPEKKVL
# Sequence of UniProt Q96JM3 (Q96JM3 whole entry, looked up): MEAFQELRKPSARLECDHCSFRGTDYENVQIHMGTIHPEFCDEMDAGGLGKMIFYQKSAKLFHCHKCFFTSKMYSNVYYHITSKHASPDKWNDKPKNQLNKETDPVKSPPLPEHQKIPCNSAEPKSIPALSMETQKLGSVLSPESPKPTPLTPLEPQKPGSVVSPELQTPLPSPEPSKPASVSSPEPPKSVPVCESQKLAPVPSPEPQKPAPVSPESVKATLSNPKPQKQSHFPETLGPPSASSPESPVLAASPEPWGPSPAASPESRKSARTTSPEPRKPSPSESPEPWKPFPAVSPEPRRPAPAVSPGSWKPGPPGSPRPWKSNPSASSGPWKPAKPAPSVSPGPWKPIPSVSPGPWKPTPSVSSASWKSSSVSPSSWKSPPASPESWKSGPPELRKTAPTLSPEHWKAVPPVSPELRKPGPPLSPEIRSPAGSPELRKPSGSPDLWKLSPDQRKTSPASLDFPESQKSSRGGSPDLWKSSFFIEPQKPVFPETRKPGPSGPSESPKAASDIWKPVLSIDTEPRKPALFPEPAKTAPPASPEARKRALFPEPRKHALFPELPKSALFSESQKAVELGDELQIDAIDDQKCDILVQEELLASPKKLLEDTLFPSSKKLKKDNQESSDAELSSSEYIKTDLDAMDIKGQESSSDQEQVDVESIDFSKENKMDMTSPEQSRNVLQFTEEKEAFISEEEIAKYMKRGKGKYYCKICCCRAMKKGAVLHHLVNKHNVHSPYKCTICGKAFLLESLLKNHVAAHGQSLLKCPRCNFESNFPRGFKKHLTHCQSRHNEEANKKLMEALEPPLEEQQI
# Sequence of UniProt Q8IWV2 (Q8IWV2 whole entry, looked up): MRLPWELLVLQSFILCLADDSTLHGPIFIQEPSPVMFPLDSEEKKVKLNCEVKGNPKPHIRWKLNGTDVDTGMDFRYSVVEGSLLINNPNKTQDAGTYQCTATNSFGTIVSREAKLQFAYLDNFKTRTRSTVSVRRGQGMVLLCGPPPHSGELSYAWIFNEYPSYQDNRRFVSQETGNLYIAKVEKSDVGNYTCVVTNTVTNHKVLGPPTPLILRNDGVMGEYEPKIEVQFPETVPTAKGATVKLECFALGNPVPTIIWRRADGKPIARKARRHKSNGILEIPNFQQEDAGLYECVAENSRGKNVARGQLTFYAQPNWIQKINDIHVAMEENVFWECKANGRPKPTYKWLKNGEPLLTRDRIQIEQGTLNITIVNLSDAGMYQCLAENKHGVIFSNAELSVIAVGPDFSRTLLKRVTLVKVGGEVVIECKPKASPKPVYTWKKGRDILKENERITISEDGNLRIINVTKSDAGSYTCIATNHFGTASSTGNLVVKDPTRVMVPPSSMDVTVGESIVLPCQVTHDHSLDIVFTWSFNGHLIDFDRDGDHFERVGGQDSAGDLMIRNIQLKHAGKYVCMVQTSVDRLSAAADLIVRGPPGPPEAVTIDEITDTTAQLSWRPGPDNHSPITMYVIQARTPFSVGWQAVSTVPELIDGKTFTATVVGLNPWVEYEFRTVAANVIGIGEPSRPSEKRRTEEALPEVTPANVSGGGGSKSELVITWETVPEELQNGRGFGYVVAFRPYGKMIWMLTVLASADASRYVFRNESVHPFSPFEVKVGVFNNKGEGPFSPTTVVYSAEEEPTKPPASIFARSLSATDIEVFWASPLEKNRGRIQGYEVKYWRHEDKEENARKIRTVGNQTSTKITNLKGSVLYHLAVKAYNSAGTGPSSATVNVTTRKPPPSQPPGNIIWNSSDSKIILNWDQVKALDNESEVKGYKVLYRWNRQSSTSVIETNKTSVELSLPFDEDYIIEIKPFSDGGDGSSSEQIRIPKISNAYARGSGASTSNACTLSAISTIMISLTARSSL
# Sequence of UniProt P67870 (P67870 whole entry, looked up): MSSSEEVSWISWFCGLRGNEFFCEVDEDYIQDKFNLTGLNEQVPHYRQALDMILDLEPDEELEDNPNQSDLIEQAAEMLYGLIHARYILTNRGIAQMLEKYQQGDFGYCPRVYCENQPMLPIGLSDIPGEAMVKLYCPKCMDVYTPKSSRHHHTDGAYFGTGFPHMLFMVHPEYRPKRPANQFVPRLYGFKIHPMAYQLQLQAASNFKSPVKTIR
# Sequence of UniProt O60563 (O60563 whole entry, looked up): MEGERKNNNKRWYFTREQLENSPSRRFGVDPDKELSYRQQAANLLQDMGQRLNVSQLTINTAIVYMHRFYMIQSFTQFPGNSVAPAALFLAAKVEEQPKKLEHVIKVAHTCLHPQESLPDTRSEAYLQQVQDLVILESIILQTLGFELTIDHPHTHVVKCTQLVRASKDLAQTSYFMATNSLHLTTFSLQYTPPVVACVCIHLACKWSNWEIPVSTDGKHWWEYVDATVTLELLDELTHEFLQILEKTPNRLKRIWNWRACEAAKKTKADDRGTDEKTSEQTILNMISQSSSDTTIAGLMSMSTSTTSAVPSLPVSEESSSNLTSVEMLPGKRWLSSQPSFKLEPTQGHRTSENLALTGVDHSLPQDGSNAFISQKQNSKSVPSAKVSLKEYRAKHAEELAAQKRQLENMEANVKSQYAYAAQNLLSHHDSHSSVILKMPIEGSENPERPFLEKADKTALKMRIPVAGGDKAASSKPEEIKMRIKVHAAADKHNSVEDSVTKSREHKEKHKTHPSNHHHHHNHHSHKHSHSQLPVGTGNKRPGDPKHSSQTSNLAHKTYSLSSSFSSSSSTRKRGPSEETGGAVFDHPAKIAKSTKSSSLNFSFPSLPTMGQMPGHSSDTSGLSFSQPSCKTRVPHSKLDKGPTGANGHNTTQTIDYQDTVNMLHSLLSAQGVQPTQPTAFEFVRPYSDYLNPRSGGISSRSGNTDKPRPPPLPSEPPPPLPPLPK
# Sequence of UniProt Q8N1A6 (Q8N1A6 whole entry, looked up): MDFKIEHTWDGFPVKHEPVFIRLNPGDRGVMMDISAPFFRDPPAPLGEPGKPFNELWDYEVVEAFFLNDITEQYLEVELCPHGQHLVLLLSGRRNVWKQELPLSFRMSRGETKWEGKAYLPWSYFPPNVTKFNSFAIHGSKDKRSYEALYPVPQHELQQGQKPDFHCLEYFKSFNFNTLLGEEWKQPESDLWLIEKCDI
Target,log2 fold change [1],log2 fold change [2],log2 fold change [3],log2 fold change [4],log2 fold change [5],log2 fold change [6],log2 fold change [7],log2 fold change [8],log2 fold change [9],log2 fold change [10]
CRLF3 (UniProt Q8IUI8),-0.209,-0.124,-0.161,0.054,0.051,-0.076,0.026,0.036,0.074,-0.013
CHAMP1 (UniProt Q96JM3),0.103,-0.007,-0.139,-0.036,-0.064,-0.104,0.053,-0.001,0.048,0.049
CETN3 (UniProt O15182),-0.027,-0.022,0.013,0.015,0.128,-0.008,-0.006,-0.003,-0.021,0.082
CSE1L (UniProt P55060),0.032,-0.076,-0.069,-0.033,0.016,-0.092,-0.059,-0.057,0.022,-0.013
CLPP (UniProt Q16740),0,0.009,-0.011,0.067,0.054,-0.017,0.026,-0.028,-0.077,-0.038
CSNK2B (UniProt P67870),0.074,0.036,-0.035,0.021,0.246,-0.09,-0.116,-0.031,0.024,0.038
CCDC9 (UniProt Q9Y3X0),0.023,0.077,0.192,-0.046,-0.038,0.148,0.116,-0.031,-0.021,0.004
CTBS (UniProt Q01459),0.081,-0.245,0.029,0.038,0.023,-0.082,0.055,-0.132,-0.093,-0.038
CDK13 (UniProt Q14004),-0.133,-0.121,-0.061,0.042,-0.071,-0.01,0.06,-0.129,0.104,0.036
CPSF7 isoform 3 (UniProt Q8N684),0.006,0.026,-0.018,0.032,-0.071,0.014,0.033,-0.014,-0.014,-0.044
CDAN1 (UniProt Q8IWY9),-0.012,-0.03,-0.019,0.009,-0.029,0.024,0.085,-0.006,0.005,0.112
CKS1B (UniProt P61024),0.06,0.059,-0.067,-0.045,-0.01,-0.054,-0.047,-0.057,0.01,-0.1
CCNB1 (UniProt P14635),-0.005,0.02,-0.006,-0.018,-0.051,-0.065,-0.025,-0.034,-0.002,0.035
CA8 (UniProt P35219),-0.054,-0.023,-0.127,0.084,0.118,-0.163,0.068,0.018,0.024,0.014
CPD (UniProt O75976),-0.047,-0.011,-0.007,0.03,-0.002,-0.026,0.017,-0.006,0.042,0.012
CKB (UniProt P12277),-0.041,0.019,-0.089,-0.004,-0.016,-0.006,-0.059,0.043,0.015,-0.011

Target,log2 fold change [1],log2 fold change [2],log2 fold change [3],log2 fold change [4],log2 fold change [5],log2 fold change [6],log2 fold change [7],log2 fold change [8],log2 fold change [9],log2 fold change [10]
CRKL (UniProt P46109),-1.42 (active),0.003,-0.044,0.003,-0.01,-0.052,-0.001,0,0.016,0.008
CLINT1 isoform 3 (UniProt Q14677),0.083,0.041,0.061,-0.036,0.185,0.035,0.109,-0.06,-0.059,0.012
CNTN4 (UniProt Q8IWV2),-0.026,-0.033,-0.065,0.256,-0.225,-0.06,-0.01,-0.016,-0.082,0.004
CCNT1 (UniProt O60563),-0.005,-0.173,-0.221,0.075,-0.086,-0.213,0.044,0.043,0.163,0.002
COX7B (UniProt P24311),0.174,0.058,0.026,-0.087,0.059,0,-0.02,-0.049,-0.036,-0.073
CLCN3 isoform 2 (UniProt P51790),0.104,-0.002,-0.079,-0.06,-0.018,-0.009,-0.002,-0.015,-0.027,-0.014
CD81 (UniProt P60033),0.163,0.103,0,-0.064,-0.029,-0.053,-0.152,0.207,0.199,0
CAMK2G isoform 6 (UniProt Q13555),-0.005,-0.088,0.123,-0.012,0.25,0.14,0.061,0.129,0,-0.074
CALB1 (UniProt P05937),0.033,0.008,0.034,-0.026,0.02,0.013,-0.07,-0.14,0.023,0.021
C16orf58 (UniProt Q96GQ5),0.042,0.04,-0.032,-0.003,-0.005,-0.031,-0.012,-0.063,0.051,-0.02
CELF2 isoform 3 (UniProt O95319),-0.011,0.076,0.036,-0.102,-0.034,0.098,0.125,-0.099,-0.041,-0.032
CS (UniProt O75390),-0.001,0.02,-0.074,-0.015,0.011,-0.069,0.022,-0.055,-0.042,-0.002
C4orf33 (UniProt Q8N1A6),-0.027,-0.091,-0.07,-0.024,0.048,-0.071,0.091,0.013,-0.076,0.042
CDC26 (UniProt Q8NHZ8),0.032,-0.022,0.026,0,-0.032,-0.11,0.112,-0.013,-0.051,-0.234
CFAP36 isoform 2 (UniProt Q96G28),-0.01,-0.023,-0.132,0.116,0.1,0.13,0.064,-0.058,0.053,0.05
